The results in this text go back to PubChem BioAssay AID2314 (National Center for Advancing Translational Sciences (NCATS), 2010).

Structures are written as SMILES. Screen size: about 300,000 compounds; about 37,000 (12%) were called active. The full list was thinned out, with actives kept by preference. Values without a mark were called inactive. No stated cut-off is given here; in the data, active means max response mostly above about 13% (no sharp cut-off); inactive means mostly below about 14%.

The assay is described as follows: Cycloheximide Counterscreen for Small Molecule Inhibitors of Shiga Toxin. Further: read at 38.3 µM for the half of the compounds with a filed dose; 0% is about no effect. The settings on record: cell reporter, cycloheximide protein synthesis inhibition counterscreen; hits give high values.
On to `CCOc1cccc(NC(=O)Cn2nc(-c3ccc4c(c3)OCCO4)ccc2=O)c1`, for which the max response is -1.26%.

`OC(COCC1COc2ccccc2O1)CN1CCN(c2ccc(F)cc2)CC1` (stereo not drawn): the max response was -1.11%.

Consider `O=C(/C=C/c1ccccc1[N+](=O)[O-])OC1CCCCC1=O` (stereo not drawn), for which the max response was -0.626%.

Regarding `O=C(Oc1cccc(N2C(=O)C3C4c5ccccc5C(c5ccccc54)C3C2=O)c1)c1ccco1` (stereo not drawn), the max response was -4.24%.

For `Cc1nc2ccccc2c(=O)n1NC(=O)c1ccc(Cl)c([N+](=O)[O-])c1`, the max response is -5.07%.

In the case of `Cc1cc(C)cc(Oc2c(C(F)(F)F)oc3cc(OCC(=O)O)ccc3c2=O)c1`, the max response is -1.36%.

Regarding `CCOc1ccc(C(CCc2ccccc2)NC(=O)c2ccc(OC)c(OC)c2)cc1OCC` (stereo not drawn), the max response is 7.29%.

Regarding `O=C(NCc1cccc(C(F)(F)F)c1)c1cccc(S(=O)(=O)N2CCN(Cc3ccccc3)CC2)c1`, the max response is -5.35%.

For `COC(=O)c1cc(-c2cccs2)nc2ccccc12`, the max response was -2.85%.

As for `O=C(NCCN1CCOCC1)/C(=C/c1ccc(F)cc1)NC(=O)c1ccccc1`, the max response was -4.36%.

Regarding `O=C(c1ccco1)N1CCN(C(=O)c2cc(-c3ccccc3F)no2)CC1`, the max response is 24.9% (active).

Turning to `Cc1ccn(CCC(=O)N2c3ccccc3CC2C)n1` (stereo not drawn), the max response was -3.05%.

Take `Cc1occc1C(=O)Nc1nnc(C2CCCCC2)s1`: the max response is 17.4% (active).

Consider `O=C1C[C@@H](c2ccc3ccccc3c2)N1S(=O)(=O)c1ccccc1[N+](=O)[O-]`, for which the max response is -1.77%.

Consider `Cc1ccc(C2SCC(=O)N2c2ccccc2)cc1` (stereo not drawn), for which the max response was 16.9% (active).

Consider `Cc1ccc(CN2CCC(N3CCC(C(=O)NCC4CCCO4)CC3)CC2)o1` (stereo not drawn), for which the max response was 4.92%.

Regarding `Cc1nnc(NC(=O)C(c2ccccc2)c2ccccc2)s1`, the max response is -6.29%.

Take `Cc1ccc(C23CC4CC(CC(C(=O)NCC(=O)O)(C4)C2)C3)cc1`: the max response is -6.43%.

For `COc1ccccc1-n1ccnc1SCC(=O)NC(C)(C)C`, the max response was -1.32%.

Turning to `CCCC(=O)Nc1nc2ccc(NC(=O)c3c(F)c(F)c(OC)c(F)c3F)cc2s1`, the max response is -1.72%.

Regarding `COc1ccc(-n2ncc3c2CC(C)(C)CC3NC(=O)CCc2c(C)nn(C)c2C)cc1` (stereo not drawn), the max response was 0.573%.

For `Cc1ccc(NC(=O)c2cccs2)cc1S(=O)(=O)N(C)C`, the max response is 17.7% (active).

As to `CC(C)NC(=O)CSc1ccccc1C(=O)NCc1ccc2c(c1)OCO2`, the max response is 3.57%.

As to `CC1CCN(CCCn2c(SCC(=O)NC3CCCC3)nc3ccccc3c2=O)CC1`, the max response is -1.13%.

Consider `Cc1ccc(OCC(=O)c2cc(C)n(Cc3ccco3)c2C)c([N+](=O)[O-])n1`, for which the max response was 43.4% (active).

As for `O=C(N/N=C/c1ccc(Cl)cc1)c1nc2ccc([N+](=O)[O-])cc2c(=O)[nH]1`, the max response was -1.53%.

`COC(=O)c1ccc(CSc2nnc(N)s2)o1`: the max response is 12.5% (active).

For the molecule `Cc1sc2ncn(CC(=O)NCCCC(=O)N3CCN(c4ccccc4F)CC3)c(=O)c2c1C`, the max response was -3.83%.

Turning to `O=C(c1cc(-c2ccc(O)cc2)on1)N1CCOCC1`, the max response is 27.7% (active).

Consider `O=C(NCc1ccccn1)c1cc2ccccc2oc1=O`, for which the max response is 36% (active).

Consider `COc1cccc(-c2nnc(SCCOc3ccc4c(C)cc(=O)oc4c3)o2)c1`, for which the max response is -1.4%.

As for `COc1cc2cc(C(=O)N/N=C/c3cccc(OC)c3OC)[nH]c2cc1OC`, the max response was 0.0255%.

In the case of `O=C(O)CCC(=O)N(Cc1ccco1)c1nc(-c2ccccc2)cs1`, the max response is -1.24%.
